Assay outcomes from PubChem BioAssay.
KCNQ2 block – inhibitors of rat KCNQ2 potassium channel | B-score at 10 µM | O88943 | AID 2156 | CHO-K1 KCNQ2, FluxOR thallium flux, 20 min; active compounds read low | 310,000 compounds, 1.1% hits;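 active = fluorescence ratio B-score at most minus 3 library SDs, with starting brightness B-score within 2 library SDs, cut at about -5.5 in these data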
KCNQ2 enhance – potentiators of rat KCNQ2 potassium channel; AID 2239; 310,000 compounds, 0.54% hits; O88943; B-score at 10 µM; CHO-K1 KCNQ2, FluxOR thallium flux fluorescence; active compounds read high;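 active = fluorescence ratio B-score at least 3 SD of library B-scores, with initial fluorescence B-score within 3 of them, cut at about 5.3 in these data; same plate scores as AID 2156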;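 note: B-score of peak minus minimum over baseline fluorescence ratio after K+ and Tl+ stimulus; positive B-score means potentiation of KCNQ2 with more thallium influx and brighter signal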
Kir21 confirm – confirmation of mouse Kir2.1 potassium channel inhibitors; shares compounds with KCNQ2 enhance; Kir2.1-expressing cells, FluxOR thallium flux fluorescence; active compounds read low; Tl flux remaining, % of negative control (active compounds read low), % at 10 µM; 2,300 compounds, 41% hits; AID 2032;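 active = Primary-screen hit whose thallium flux fell at least 3 control SD below untreated wells in both duplicates, with normal baseline fluorescence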
HEK293 ctr – alters thallium flux in parental HEK293 cells, Kir2.1 counter-screen. FluxOR signal as % of negative control (100 = no effect), % at 10 µM. AID 2105. shares compounds with KCNQ2 enhance. FluxOR thallium flux fluorescence; 0% = unstimulated blank wells. 2,300 compounds, 19% hits;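 active = dye signal at least 3 control SD above or below untreated wells in both duplicates, raw fluorescence within 3, either direction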;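 note: percent is based on the flux ratio of peak minus minimum fluorescence over baseline F0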
CHO-K1 ctr – parental CHO-K1 activity in KCNQ2 potentiator counter-screen; activity increase over 3SD of controls, % at 10 µM; shares compounds with KCNQ2 enhance; 1,200 compounds, 43% hits; parental CHO-K1 cells, FluxOR thallium flux fluorescence; zero = vehicle mean+3SD, 100% = vehicle-minus-blank window;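 active = signal rise of at least 3 SD above the untreated control mean, in both duplicate wells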;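 note: counter screen of KCNQ2 potentiator hits so any rise reflects channel-independent effects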
KCNQ1 pot spec – tests whether KCNQ2 potentiators also act on human KCNQ1. shares compounds with KCNQ2 enhance. CHO KCNQ1 stable, FluxOR thallium flux fluorescence; beyond 3SD, as % of vehicle-control signal. activation over 3SD threshold, % at 10 µM. 1,200 compounds, 28% hits;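 active = fluorescence ratio rise of at least 3 SD of vehicle wells above their mean, in both replicate wells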
KCNQ2 pot confirm – confirmation of rat KCNQ2 potassium channel potentiators; shares compounds with KCNQ2 enhance; CHO-KCNQ2 cells, FluxOR thallium flux fluorescence; potentiation, less the hit threshold, % at 10 µM; 1,200 compounds, 68% hits;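 active = fluorescence ratio rising 3 SD or more over the vehicle control mean in both replicates, plus primary screen hit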;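 note: peak minus minimum thallium fluorescence divided by baseline after K/Tl stimulus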
Kir21 spec – tests whether KCNQ2 potentiators also affect mouse Kir2.1. activity over 3SD threshold, % at 10 µM. 1,200 compounds, 2% hits. HEK293 Kir2.1, FluxOR thallium flux fluorescence. shares compounds with KCNQ2 enhance;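 active = fluorescence ratio rise of at least 3 SD above the vehicle-control mean, seen in both replicates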
KCNQ2 W236L MoA – rat KCNQ2 W236L mutant potentiation by KCNQ2 potentiators; current increase over 3SD of negative controls (%), active compounds read high, % at 25 µM; AID 2558; 940 compounds, 10% hits; shares compounds with KCNQ2 enhance; CHO KCNQ2-W236L, automated patch clamp current;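 active = current increase at least 3 SD of the untreated controls above them in both duplicate recordings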
Target sequence (O88943 whole entry W236L, looked up): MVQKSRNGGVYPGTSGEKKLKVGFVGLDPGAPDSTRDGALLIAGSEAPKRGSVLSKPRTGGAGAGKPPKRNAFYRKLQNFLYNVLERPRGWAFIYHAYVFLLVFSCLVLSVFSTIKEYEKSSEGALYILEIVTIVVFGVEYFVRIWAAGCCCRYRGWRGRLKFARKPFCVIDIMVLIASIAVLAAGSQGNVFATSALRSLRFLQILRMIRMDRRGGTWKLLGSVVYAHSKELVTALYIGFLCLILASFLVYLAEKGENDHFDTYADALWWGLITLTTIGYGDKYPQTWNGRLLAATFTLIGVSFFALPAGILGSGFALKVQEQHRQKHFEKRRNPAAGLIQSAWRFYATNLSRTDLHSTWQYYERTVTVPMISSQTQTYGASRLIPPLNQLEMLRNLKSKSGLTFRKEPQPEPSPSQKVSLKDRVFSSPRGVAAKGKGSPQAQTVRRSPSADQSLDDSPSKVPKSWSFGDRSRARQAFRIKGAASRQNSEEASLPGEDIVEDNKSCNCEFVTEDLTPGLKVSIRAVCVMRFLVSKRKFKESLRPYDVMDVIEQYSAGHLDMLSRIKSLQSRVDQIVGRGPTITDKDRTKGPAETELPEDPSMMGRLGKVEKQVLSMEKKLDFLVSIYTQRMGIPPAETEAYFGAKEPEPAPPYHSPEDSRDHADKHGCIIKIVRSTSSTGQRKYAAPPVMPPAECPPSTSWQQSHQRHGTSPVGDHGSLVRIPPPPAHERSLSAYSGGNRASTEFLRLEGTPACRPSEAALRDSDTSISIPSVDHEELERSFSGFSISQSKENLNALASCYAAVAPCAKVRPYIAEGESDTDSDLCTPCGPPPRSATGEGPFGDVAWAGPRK
A number is an active result; i = inactive; nt = not tested or not shown. A selection: hits, their analogues and other compounds. The true share with any hit is near 1.6%.

SMILES | KCNQ2 block | KCNQ2 enhance | Kir21 confirm | HEK293 ctr | others
O=C(OCC(=O)N1c2ccccc2Sc2ccccc21)C1CC(=O)N(Cc2ccco2)C1 (centres undefined) | i | nt | nt | nt
O=C(c1cc(-c2ccccc2)nc2ccccc12)N1CCCc2ccccc21 | i | nt | nt | nt
O=C(O)c1cccc(NC2=C(Cl)C(=O)c3ccccc3C2=O)c1 | -7.6 | i | 38% | i
CC(=O)Nc1ccc(S(=O)(=O)NCc2ccc3[nH]c(C)cc3c2)cc1 | i | 5.4 | i | i | CHO-K1 ctr=3.8;KCNQ1 pot spec=i;KCNQ2 pot confirm=i;Kir21 spec=i
Cc1onc(-c2c(Cl)cccc2Cl)c1/C(N)=N/OC(=O)C(C)(C)C | i | i | nt | nt
CC1CCc2sc(C(=O)NNC(=S)NCC3CCCO3)cc2C1 (centres undefined) | i | i | nt | nt
COc1ccc(NC(=O)CCCc2ccccc2)c(OC)c1 | i | 5.51 | i | i | CHO-K1 ctr=92.7;KCNQ1 pot spec=i;KCNQ2 pot confirm=8.7;Kir21 spec=i;KCNQ2 W236L MoA=i
O=C(Cn1cnc2ccccc2c1=O)NCCC(=O)Nc1ccc2c(c1)OCO2 | i | nt | nt | nt
CC(/C=C1\SC(=S)N(NC(=O)c2ccc(C)cc2)C1=O)=C\c1ccccc1 | i | 9.22 | i | i | CHO-K1 ctr=i;KCNQ1 pot spec=i;KCNQ2 pot confirm=i;Kir21 spec=i
Cc1ccc(/C=C2/Sc3ccc(C(=O)NCCN4CCOCC4)cc3NC2=O)cc1 | i | nt | nt | nt
O=C(CSc1nnc(CNC(=O)c2ccccc2F)o1)NCc1ccco1 | i | i | nt | nt
CCCCn1c(N)c(N(CCOC)C(=O)COc2ccc(OCC)cc2)c(=O)[nH]c1=O | i | i | nt | nt
Cc1ccc(-n2sc3ccccc3c2=O)cc1 | i | nt | nt | nt
CCCCN(C)CC(O)Cn1cc(/C=C/C(=O)c2cccs2)c2ccccc21 (centres undefined) | i | nt | nt | nt
O=C(N/N=C/c1cccc(Oc2ccccc2)c1)c1cccc(Br)c1 | i | nt | nt | nt
COc1cccc(C(=O)CSc2nnc(CNc3nc(-c4ccccc4)cs3)n2C)c1 | i | i | nt | nt
CCCCc1ccc(-c2ccc(C)cc2O)nc1 | i | i | nt | nt
Cc1cc2ccccc2c(=O)n1CC(=O)NCC(=O)N1CCCC1 | i | i | nt | nt
Cc1nc2sccn2c(=O)c1Br | i | i | nt | nt
CC(C)(C)c1ccc(OCCC(=O)OCC(=O)Nc2ccc(N3CCOCC3)cc2)cc1 | i | 5.5 | i | i | CHO-K1 ctr=15;KCNQ1 pot spec=i;KCNQ2 pot confirm=i;Kir21 spec=i;KCNQ2 W236L MoA=i
O=C(CC1(c2ccc(Cl)cc2)C2CC3CC(C2)CC1C3)NCCO (centres undefined) | i | 5.37 | i | i | CHO-K1 ctr=48.4;KCNQ1 pot spec=72.5;KCNQ2 pot confirm=13.6;Kir21 spec=i;KCNQ2 W236L MoA=i
COc1cc2ncnc(NCc3ccccc3F)c2cc1OC | i | i | nt | nt
CCN(CC)C(=O)C(=O)Nc1ccc(F)c(Cl)c1 | i | i | nt | nt
O=C(c1ccccc1)c1ccc(OCC(O)CNCc2ccc(F)cc2)cc1 (centres undefined) | i | nt | 25.5% | i
Cc1cc(NC(=O)c2cc(-c3ccc(C)s3)nc3ccccc23)no1 | i | nt | nt | nt
SMILES | KCNQ2 block | KCNQ2 enhance | Kir21 confirm | HEK293 ctr | others
COc1ccc(CCNCC(O)COc2cccc(Br)c2)cc1OC (centres undefined) | i | nt | nt | nt
OCC1CCCCN1CCNCc1cn[nH]c1-c1cccc2ccccc12 (centres undefined) | i | nt | nt | nt
Oc1ccc(Cl)cc1Nc1nc(NCC2CCCO2)c2ccccc2n1 (centres undefined) | i | i | nt | nt
Clc1ccc(CO/N=C/c2c(-c3ccccc3)nc3n2CCS3)c(Cl)c1 | i | nt | nt | nt
CC(C)c1ccc(NC(=O)C2CC2c2ccccc2)cc1 (centres undefined) | i | 17 | i | i | CHO-K1 ctr=20;KCNQ1 pot spec=i;KCNQ2 pot confirm=28;Kir21 spec=i;KCNQ2 W236L MoA=i
Cc1ccc(Cl)c(OCC(=O)NCC(c2cccs2)N2CCOCC2)c1 (centres undefined) | i | nt | 64.5% | i
Cc1cccc(CC(=O)NCCn2c(C)cc3ccccc32)c1 | i | 6.9 | i | i | CHO-K1 ctr=87;KCNQ1 pot spec=i;KCNQ2 pot confirm=17;Kir21 spec=i;KCNQ2 W236L MoA=i
COc1ccc(NC(=O)N(CCCN(C)C)Cc2cc3cc(OC)ccc3[nH]c2=O)cc1 | i | i | nt | nt
O=C(CN1CCCC1)Nc1ccc(OCc2ccccc2)cc1 | i | nt | nt | nt
O[C@@H](CNC[C@H](O)c1ccccc1)c1ccccc1 | i | nt | nt | nt
